Source: ChEMBL document CHEMBL1961873, “Compounds: GSK PKIS; Assays: Nanosyn kinase panel” (2012)

Columns and labels:
[1] = target: Sphingosine kinase 1 (Homo sapiens) (UniProt Q9NYA1); conditions: at 1 µM;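 note: mean SPHK1 inhibition value reported from the GSK PKIS kinase panel screen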
[2] = target: T1, Sphingosine kinase 2 (Homo sapiens) (UniProt Q9NRA0); conditions: at 0.1 µM
T1 sequence (whole entry): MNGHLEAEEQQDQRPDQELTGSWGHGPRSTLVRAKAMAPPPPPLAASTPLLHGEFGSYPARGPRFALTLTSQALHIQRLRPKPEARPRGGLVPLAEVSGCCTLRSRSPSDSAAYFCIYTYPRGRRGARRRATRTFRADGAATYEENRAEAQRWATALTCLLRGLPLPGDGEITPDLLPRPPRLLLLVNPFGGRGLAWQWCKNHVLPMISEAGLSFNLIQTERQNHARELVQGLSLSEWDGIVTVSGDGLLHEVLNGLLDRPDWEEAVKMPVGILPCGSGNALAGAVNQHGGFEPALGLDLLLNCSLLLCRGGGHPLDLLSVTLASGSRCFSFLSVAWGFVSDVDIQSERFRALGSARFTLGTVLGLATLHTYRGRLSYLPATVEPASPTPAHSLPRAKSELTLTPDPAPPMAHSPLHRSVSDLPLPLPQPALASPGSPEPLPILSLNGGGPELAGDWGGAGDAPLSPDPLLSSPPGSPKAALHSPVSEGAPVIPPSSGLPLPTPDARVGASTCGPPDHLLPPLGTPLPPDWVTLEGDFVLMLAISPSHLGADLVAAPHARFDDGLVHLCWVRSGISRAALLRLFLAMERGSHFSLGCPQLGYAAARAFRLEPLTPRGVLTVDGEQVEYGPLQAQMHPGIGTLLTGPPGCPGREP

[3] = target: T1, Sphingosine kinase 2 (Homo sapiens); conditions: at 1 µM
[4] = target: Casein kinase II subunit alpha (Homo sapiens) (UniProt P68400); conditions: at 0.1 µM
Casein kinase II subunit alpha (Homo sapiens), sequence (P68400 whole entry, looked up): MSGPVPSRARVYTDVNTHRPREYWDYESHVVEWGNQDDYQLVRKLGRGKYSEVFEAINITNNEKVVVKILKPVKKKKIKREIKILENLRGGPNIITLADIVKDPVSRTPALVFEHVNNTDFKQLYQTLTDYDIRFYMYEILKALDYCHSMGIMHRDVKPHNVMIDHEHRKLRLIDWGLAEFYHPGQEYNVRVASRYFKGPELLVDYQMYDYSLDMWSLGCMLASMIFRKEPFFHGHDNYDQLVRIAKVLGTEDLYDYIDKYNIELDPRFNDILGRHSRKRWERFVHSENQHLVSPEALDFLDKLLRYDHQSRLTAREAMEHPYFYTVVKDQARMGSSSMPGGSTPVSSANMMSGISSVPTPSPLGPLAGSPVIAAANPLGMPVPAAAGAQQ

[5] = target: Casein kinase II subunit alpha (Homo sapiens) (UniProt P68400); conditions: at 1 µM
[6] = target: T2, Inhibitor of nuclear factor kappa-B kinase subunit alpha (Homo sapiens) (UniProt O15111); conditions: at 0.1 µM
T2 sequence (whole entry): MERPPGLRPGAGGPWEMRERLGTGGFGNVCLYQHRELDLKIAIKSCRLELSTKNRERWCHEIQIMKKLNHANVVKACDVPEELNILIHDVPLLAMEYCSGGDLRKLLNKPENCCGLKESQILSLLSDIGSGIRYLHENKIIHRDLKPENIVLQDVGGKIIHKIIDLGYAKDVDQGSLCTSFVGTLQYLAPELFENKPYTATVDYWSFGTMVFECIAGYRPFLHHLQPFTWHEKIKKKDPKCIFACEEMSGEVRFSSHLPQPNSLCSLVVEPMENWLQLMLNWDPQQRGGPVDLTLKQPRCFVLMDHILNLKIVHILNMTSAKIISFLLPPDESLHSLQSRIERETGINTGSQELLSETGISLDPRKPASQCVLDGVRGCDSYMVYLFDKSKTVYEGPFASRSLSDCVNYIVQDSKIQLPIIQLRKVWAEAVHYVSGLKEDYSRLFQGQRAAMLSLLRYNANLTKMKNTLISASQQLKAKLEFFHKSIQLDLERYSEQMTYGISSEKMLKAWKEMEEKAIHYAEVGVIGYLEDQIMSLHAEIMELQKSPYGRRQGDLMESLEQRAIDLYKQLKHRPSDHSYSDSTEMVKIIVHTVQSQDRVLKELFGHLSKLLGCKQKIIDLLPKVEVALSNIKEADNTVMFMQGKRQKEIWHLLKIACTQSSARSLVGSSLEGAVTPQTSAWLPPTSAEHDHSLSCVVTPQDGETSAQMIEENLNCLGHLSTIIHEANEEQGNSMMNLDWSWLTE

[7] = target: T2, Inhibitor of nuclear factor kappa-B kinase subunit alpha (Homo sapiens); conditions: at 1 µM
[8] = target: T3, Inhibitor of nuclear factor kappa-B kinase subunit beta (Homo sapiens) (UniProt O14920); conditions: at 0.1 µM
T3 sequence (whole entry): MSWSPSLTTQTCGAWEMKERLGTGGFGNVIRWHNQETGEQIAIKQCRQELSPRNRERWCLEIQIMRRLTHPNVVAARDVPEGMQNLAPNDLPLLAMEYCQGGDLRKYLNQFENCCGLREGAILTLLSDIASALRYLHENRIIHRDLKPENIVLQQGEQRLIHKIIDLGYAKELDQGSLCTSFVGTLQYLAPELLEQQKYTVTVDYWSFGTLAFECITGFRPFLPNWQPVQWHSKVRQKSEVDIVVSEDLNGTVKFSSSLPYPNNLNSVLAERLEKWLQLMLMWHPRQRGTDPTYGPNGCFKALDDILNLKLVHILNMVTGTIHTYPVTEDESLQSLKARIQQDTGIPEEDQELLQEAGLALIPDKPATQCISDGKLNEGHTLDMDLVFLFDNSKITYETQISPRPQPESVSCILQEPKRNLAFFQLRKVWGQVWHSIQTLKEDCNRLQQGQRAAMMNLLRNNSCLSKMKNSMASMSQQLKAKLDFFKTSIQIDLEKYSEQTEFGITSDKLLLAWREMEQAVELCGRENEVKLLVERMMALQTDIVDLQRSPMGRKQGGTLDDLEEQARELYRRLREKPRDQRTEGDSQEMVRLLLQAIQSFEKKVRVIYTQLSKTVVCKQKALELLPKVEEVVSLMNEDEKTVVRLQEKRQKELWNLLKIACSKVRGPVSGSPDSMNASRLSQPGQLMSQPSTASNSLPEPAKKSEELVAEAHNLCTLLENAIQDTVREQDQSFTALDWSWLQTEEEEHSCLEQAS

[9] = target: T3, Inhibitor of nuclear factor kappa-B kinase subunit beta (Homo sapiens); conditions: at 1 µM
[10] = target: T4, Inhibitor of nuclear factor kappa-B kinase subunit epsilon (Homo sapiens) (UniProt Q14164); conditions: at 0.1 µM
T4 sequence (whole entry): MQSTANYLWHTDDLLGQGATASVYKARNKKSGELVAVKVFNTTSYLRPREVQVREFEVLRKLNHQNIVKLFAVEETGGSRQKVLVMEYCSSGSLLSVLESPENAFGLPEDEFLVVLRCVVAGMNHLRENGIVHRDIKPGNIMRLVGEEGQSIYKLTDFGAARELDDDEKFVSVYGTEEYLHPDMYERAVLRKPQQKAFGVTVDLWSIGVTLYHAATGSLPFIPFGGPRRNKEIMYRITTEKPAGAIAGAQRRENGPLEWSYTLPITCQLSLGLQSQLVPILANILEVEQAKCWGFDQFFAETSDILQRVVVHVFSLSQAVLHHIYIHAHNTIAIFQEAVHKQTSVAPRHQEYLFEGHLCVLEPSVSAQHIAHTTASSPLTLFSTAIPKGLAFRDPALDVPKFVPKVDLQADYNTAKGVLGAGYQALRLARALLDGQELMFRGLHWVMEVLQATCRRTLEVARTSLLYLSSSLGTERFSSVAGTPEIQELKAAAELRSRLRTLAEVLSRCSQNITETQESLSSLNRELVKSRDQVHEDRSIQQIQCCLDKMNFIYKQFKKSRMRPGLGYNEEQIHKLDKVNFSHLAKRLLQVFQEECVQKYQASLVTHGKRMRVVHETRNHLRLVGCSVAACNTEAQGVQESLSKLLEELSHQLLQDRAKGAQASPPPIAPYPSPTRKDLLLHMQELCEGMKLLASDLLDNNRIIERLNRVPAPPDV

[11] = target: T4, Inhibitor of nuclear factor kappa-B kinase subunit epsilon (Homo sapiens); conditions: at 1 µM
[12] = target: T5, Serine/threonine-protein kinase Nek1 (Homo sapiens) (UniProt Q96PY6); conditions: at 0.1 µM
T5 sequence (whole entry): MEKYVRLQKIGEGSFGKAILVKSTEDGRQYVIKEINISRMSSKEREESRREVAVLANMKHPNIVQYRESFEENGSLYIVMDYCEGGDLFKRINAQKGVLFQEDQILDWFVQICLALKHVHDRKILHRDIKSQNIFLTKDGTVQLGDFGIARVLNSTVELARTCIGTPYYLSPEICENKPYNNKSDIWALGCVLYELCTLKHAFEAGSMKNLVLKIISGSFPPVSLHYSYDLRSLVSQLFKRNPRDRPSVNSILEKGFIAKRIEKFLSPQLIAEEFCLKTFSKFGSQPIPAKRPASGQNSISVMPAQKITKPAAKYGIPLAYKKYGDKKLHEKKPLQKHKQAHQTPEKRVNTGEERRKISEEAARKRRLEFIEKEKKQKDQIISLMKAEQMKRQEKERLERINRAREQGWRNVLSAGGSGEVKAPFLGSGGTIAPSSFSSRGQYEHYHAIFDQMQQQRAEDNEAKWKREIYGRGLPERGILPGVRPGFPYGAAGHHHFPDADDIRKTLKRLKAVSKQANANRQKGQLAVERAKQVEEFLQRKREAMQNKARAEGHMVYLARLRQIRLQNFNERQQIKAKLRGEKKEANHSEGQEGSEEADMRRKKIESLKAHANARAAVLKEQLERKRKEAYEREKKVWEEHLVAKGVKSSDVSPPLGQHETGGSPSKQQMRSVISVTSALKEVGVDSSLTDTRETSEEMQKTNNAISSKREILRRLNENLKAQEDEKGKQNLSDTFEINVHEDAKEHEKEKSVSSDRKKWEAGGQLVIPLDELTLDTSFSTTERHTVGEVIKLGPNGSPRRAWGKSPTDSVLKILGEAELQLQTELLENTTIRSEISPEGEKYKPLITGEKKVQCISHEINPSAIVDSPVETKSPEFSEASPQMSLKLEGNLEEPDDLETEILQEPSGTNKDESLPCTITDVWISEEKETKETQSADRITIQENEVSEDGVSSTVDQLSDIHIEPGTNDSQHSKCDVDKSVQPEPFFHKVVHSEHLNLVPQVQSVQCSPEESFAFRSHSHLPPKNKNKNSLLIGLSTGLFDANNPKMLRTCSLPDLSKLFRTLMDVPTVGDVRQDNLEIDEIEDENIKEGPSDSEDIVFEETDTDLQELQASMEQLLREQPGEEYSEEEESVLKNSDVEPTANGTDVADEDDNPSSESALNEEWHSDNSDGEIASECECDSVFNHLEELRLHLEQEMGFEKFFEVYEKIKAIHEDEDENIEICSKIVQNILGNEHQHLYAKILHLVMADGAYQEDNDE

[13] = target: T5, Serine/threonine-protein kinase Nek1 (Homo sapiens); conditions: at 1 µM
[14] = target: T6, Serine/threonine-protein kinase Nek2 (Homo sapiens) (UniProt P51955); conditions: at 0.1 µM
T6 sequence (whole entry): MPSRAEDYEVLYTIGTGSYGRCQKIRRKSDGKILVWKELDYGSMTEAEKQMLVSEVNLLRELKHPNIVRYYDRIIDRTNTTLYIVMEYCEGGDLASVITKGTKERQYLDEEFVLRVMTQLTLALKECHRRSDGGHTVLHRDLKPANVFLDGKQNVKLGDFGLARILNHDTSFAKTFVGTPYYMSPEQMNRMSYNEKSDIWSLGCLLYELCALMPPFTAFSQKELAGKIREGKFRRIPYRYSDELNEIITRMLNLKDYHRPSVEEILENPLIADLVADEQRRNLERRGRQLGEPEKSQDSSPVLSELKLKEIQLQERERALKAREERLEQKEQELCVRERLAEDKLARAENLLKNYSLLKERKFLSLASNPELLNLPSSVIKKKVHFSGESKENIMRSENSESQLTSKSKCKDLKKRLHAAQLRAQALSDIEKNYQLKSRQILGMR

[15] = target: T6, Serine/threonine-protein kinase Nek2 (Homo sapiens); conditions: at 1 µM
[16] = target: Serine/threonine-protein kinase Nek6 (Homo sapiens) (UniProt Q9HC98); conditions: at 0.1 µM
Serine/threonine-protein kinase Nek6 (Homo sapiens), sequence (Q9HC98 whole entry): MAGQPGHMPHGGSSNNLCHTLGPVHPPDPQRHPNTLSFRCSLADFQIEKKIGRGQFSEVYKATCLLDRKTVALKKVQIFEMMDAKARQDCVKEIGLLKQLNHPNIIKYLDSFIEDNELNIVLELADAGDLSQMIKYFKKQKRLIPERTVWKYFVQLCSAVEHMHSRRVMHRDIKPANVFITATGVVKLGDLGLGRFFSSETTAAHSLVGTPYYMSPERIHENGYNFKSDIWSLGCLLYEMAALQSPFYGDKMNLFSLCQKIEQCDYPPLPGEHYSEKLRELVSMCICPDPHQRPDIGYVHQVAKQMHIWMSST

[17] = target: Serine/threonine-protein kinase Nek6 (Homo sapiens) (UniProt Q9HC98); conditions: at 1 µM
[18] = target: Serine/threonine-protein kinase Nek7 (Homo sapiens) (UniProt Q8TDX7); conditions: at 0.1 µM
Serine/threonine-protein kinase Nek7 (Homo sapiens), sequence (Q8TDX7 whole entry, looked up): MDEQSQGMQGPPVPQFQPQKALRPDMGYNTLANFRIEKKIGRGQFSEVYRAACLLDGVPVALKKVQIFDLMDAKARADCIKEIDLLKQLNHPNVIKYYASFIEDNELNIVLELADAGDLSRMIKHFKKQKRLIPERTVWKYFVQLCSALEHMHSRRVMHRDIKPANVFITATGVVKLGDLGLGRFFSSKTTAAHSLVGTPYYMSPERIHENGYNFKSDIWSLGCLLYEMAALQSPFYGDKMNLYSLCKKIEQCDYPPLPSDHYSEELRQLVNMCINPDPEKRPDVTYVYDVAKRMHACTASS

[19] = target: Serine/threonine-protein kinase Nek7 (Homo sapiens) (UniProt Q8TDX7); conditions: at 1 µM
[20] = target: T7, Serine/threonine-protein kinase Nek9 (Homo sapiens) (UniProt Q8TD19); conditions: at 0.1 µM;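 note: reported value is the mean percent inhibition of NEK9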
T7 sequence (whole entry): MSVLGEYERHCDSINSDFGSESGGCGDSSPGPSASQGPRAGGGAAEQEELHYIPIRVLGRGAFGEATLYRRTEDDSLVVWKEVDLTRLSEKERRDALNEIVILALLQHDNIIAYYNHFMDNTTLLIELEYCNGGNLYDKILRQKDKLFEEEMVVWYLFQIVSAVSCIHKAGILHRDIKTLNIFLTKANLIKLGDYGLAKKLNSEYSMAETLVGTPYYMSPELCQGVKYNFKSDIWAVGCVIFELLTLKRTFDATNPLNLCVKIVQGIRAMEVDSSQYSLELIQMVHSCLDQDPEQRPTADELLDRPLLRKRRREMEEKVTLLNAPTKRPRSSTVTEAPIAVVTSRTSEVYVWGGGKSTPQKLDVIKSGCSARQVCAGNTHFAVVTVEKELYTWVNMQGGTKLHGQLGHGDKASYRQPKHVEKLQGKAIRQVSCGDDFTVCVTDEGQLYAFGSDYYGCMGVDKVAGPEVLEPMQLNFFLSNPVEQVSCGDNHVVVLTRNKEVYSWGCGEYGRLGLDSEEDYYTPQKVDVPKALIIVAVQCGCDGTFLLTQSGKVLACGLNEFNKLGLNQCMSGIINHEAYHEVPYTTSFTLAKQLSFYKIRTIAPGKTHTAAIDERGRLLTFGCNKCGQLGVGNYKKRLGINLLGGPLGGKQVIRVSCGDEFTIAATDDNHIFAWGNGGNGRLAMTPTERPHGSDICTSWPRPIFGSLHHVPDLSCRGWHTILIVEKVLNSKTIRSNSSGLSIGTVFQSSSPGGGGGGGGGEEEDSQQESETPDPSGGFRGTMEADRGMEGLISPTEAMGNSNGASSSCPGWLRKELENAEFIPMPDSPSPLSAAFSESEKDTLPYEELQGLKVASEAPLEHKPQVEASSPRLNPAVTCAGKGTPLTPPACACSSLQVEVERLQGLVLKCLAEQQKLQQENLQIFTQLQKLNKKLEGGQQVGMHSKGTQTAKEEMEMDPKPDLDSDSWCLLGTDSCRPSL

Sphingosine kinase 1 (Homo sapiens), sequence (Q9NYA1 whole entry): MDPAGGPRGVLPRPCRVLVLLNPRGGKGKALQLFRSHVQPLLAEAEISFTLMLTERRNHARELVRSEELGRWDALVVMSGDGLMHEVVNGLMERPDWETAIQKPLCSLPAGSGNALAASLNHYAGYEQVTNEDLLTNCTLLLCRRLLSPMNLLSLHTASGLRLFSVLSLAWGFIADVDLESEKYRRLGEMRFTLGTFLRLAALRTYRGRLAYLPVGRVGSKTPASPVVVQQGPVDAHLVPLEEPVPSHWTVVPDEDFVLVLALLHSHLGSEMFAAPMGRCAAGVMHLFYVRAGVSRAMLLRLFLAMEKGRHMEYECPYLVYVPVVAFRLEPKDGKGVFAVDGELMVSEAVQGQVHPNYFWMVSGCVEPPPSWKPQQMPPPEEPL

Compound	inhibition [1] [%]	inhibition [2] [%]	inhibition [3] [%]	inhibition [4] [%]	inhibition [5] [%]	inhibition [6] [%]	inhibition [7] [%]	inhibition [8] [%]	inhibition [9] [%]	inhibition [10] [%]	inhibition [11] [%]	inhibition [12] [%]	inhibition [13] [%]	inhibition [14] [%]	inhibition [15] [%]	inhibition [16] [%]	inhibition [17] [%]	inhibition [18] [%]	inhibition [19] [%]	inhibition [20] [%]
Cc1cccc(-c2n[nH]cc2-c2ccc3ncccc3n2)n1	-1.51	0.61	0.2	1.46	4.82	2.07	5.93	0.87	0.63	0.62	2.37	2.07	2.35	1.59	1.08	1.75	3.64	2.98	1.74	1.6
Cc1cc(O)cc(C)c1/C=C/c1cncc(-c2nn[nH]n2)c1	-1.54	1.53	-0.11	2.01	6.14	4.82	4	5.96	4.65	5.04	4.14	3.13	3.26	5.36	4.88	1.26	1.3	4.96	4.04	4.65
